# Data taken from PubChem BioAssay (NCI).
# Values joined by “and” are separate entries in the source; they are usually repeats but may differ in a detail not shown here. Identical values can stand only once. About 79,000 compounds went through this panel and 15% of them were active in at least one assay; those are over-represented in the sample as a whole. More than one record can exist for a structure, and the calls need not agree. Active and inactive are the calls of the source. Cut-off read from the data, not from the text of the source: active = growth inhibition above about 70%; inactive = the rest.
# Legend:
# [1] = NCI Yeast Anticancer Drug Screen. Data for the rad50 strain (AID 155);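 note: 0% = growth of vehicle-only cultures of the same strain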; conditions: S. cerevisiae rad50 strain growth inhibition, stronger effect = higher value
# Outline: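 Growth of the mutant yeast was measured after compound exposure and referenced to vehicle-treated cultures.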
# [2] = NCI Yeast Anticancer Drug Screen. Data for the mec2-1 strain (AID 157); conditions: S. cerevisiae mec2-1 strain, stronger effect = higher value
# Outline: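 Growth inhibition is read against vehicle-treated controls after compound exposure of the mec2-1 yeast strain, which is defective in DNA damage repair or cell cycle control.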
# [3] = NCI Yeast Anticancer Drug Screen. Data for the sgs1 mgt1 strain (AID 161);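 note: 0% = growth of cultures given vehicle only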; conditions: S. cerevisiae sgs1 mgt1 strain, stronger effect = higher value
# Outline: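 This yeast growth screen uses a strain with defined DNA-repair lesions; compound-treated growth is compared with vehicle-treated growth.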
# [4] = NCI Yeast Anticancer Drug Screen. Data for the cln2 rad14 strain (AID 165);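 note: 0% = growth equal to vehicle treated cultures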; conditions: S. cerevisiae cln2 rad14 strain, stronger effect = higher value
# Outline: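 Growth inhibition, relative to vehicle-treated controls, is the read-out. The test organism is a yeast strain with defined genetic alterations, cln2 rad14.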
# [5] = NCI Yeast Anticancer Drug Screen. Data for the bub3 strain (AID 167); conditions: S. cerevisiae bub3 mutant strain, stronger effect = higher value
# Outline: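 Whole-cell yeast assay. The mutant strain was incubated with compounds, and growth inhibition was determined by comparison with vehicle-treated cells.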
# [6] = NCI Yeast Anticancer Drug Screen. Data for the mlh1 rad18 strain (AID 175); conditions: S. cerevisiae mlh1 rad18 strain growth inhibition, stronger effect = higher value
# Outline: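 Cells of a genetically altered yeast strain, deficient in DNA damage repair, were treated with compound. Their growth was then compared with that of vehicle-treated cultures to give inhibition.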
# [7] = NCI Yeast Anticancer Drug Screen. Data for the rad50EPP+ strain (AID 151);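 note: 0% = growth of vehicle-treated control cultures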; conditions: S. cerevisiae rad50 mutant strain, stronger effect = higher value
# Outline: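 rad50EPP+ yeast treated with test compounds. Readout: growth vs vehicle control.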
# [8] = NCI Yeast Anticancer Drug Screen. Data for the mgt1 strain (AID 153); conditions: S. cerevisiae mgt1 mutant growth inhibition, stronger effect = higher value
# Outline: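 Growth inhibition relative to vehicle controls was scored for the mgt1 yeast strain after compound exposure.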
# [9] = NCI Yeast Anticancer Drug Screen. Data for the rad14 strain (AID 159);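 note: 0% = growth of vehicle-treated control cultures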; conditions: S. cerevisiae rad14 strain growth inhibition, stronger effect = higher value
# Outline: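 Here, inhibition of yeast growth was measured after compound exposure, using a strain with a genetic defect in DNA damage repair and vehicle-treated cultures as the reference.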
# [10] = NCI Yeast Anticancer Drug Screen. Data for the CLN2oe strain (AID 163);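 note: 0% = growth of vehicle-only control cultures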; conditions: S. cerevisiae CLN2oe strain, stronger effect = higher value
# Outline: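 Compound-treated yeast; growth vs vehicle ctrl = % inhibition. Genetically altered strain (cell-cycle control).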
# [11] = NCI Yeast Anticancer Drug Screen. Data for the wt2 strain (AID 169);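 note: 0% = growth of vehicle-treated yeast cultures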; conditions: S. cerevisiae wt2 strain growth inhibition, stronger effect = higher value
# Outline: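 Compound exposure of yeast; growth compared with vehicle controls; inhibition reported.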
# [12] = NCI Yeast Anticancer Drug Screen. Data for the mlh1 strain (AID 171);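 note: 0% = growth of vehicle-treated control cultures of the same strain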; conditions: S. cerevisiae mlh1 strain growth inhibition, stronger effect = higher value
# Outline: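 Compounds are applied to a genetically altered yeast strain, and its growth is compared with that of vehicle-treated cultures to give percent inhibition.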
# [13] = NCI Yeast Anticancer Drug Screen. Data for the rad18 strain (AID 177); conditions: S. cerevisiae rad18 mutant growth inhibition, stronger effect = higher value
# Outline: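 Compounds are applied to a repair-deficient yeast strain, and growth is compared with that of vehicle-treated cultures to give percent inhibition.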
# [14] = at 5.0 µM (retest, dose inferred, filed as 0.5)
# [15] = at 50.0 µM (retest, dose inferred, filed as 5.0)
smiles,measurement,setting,value
COc1cccc2c1C(=O)c1c(O)c3c(c(O)c1C2=O)CC(O)(C(=O)CO)CC3OC1CC(N)C(O)C(C)O1 (stereo not given),growth inhibition,[1]; [14],13% (inactive) and 24% (inactive) and 34% (inactive)
same,growth inhibition,[1]; [15],13% (inactive) and 18% (inactive) and 91% (active)
same,growth inhibition,[2]; [14],7% (inactive) and 6% (inactive) and 14% (inactive)
same,growth inhibition,[2]; [15],8% (inactive) and 10% (inactive) and 58% (inactive)
same,growth inhibition,[3]; [14],7% (inactive) and 16% (inactive) and 25% (inactive)
same,growth inhibition,[3]; [15],0% (inactive) and 4% (inactive) and 71% (active)
same,growth inhibition,[4]; [14],2% (inactive) and 8% (inactive) and 23% (inactive)
same,growth inhibition,[4]; [15],1% (inactive) and 4% (inactive) and 53% (inactive)
same,growth inhibition,[5]; [14],10% (inactive) and 15% (inactive) and 18% (inactive)
same,growth inhibition,[5]; [15],13% (inactive) and 16% (inactive) and 76% (active)
same,growth inhibition,[6]; [14],-5% (inactive) and 20% (inactive) and 42% (inactive)
same,growth inhibition,[6]; [15],-1% (inactive) and 3% (inactive) and 94% (active)
Cc1c(N=Nc2ccc(Cl)cc2)c(C)n(C2OC(CO)C(O)C(O)C2O)c(=S)c1C#N (stereo not given),growth inhibition,[7]; at 1.2 µM,5% (inactive)
same,growth inhibition,[7]; at 3.7 µM,19% (inactive)
same,growth inhibition,[7]; at 11.0 µM,40% (inactive)
same,growth inhibition,[7]; at 33.0 µM,66% (inactive)
same,growth inhibition,[7]; at 100.0 µM,81% (active)
same,growth inhibition,[8]; at 1.2 µM,-1% (inactive)
same,growth inhibition,[8]; at 3.7 µM,1% (inactive)
same,growth inhibition,[8]; at 11.0 µM,12% (inactive)
same,growth inhibition,[8]; at 33.0 µM,66% (inactive)
same,growth inhibition,[8]; at 100.0 µM,91% (active)
same,growth inhibition,[1]; at 1.2 µM,-3% (inactive)
same,growth inhibition,[1]; at 3.7 µM,-9% (inactive)
same,growth inhibition,[1]; [14],-11% (inactive)
same,growth inhibition,[1]; at 11.0 µM,-2% (inactive)
same,growth inhibition,[1]; at 33.0 µM,35% (inactive)
same,growth inhibition,[1]; [15],52% (inactive)
same,growth inhibition,[1]; at 50.0 µM,60.4% (inactive)
same,growth inhibition,[1]; at 100.0 µM,66% (inactive)
same,growth inhibition,[2]; at 1.2 µM,2% (inactive)
same,growth inhibition,[2]; at 3.7 µM,3% (inactive)
same,growth inhibition,[2]; [14],-5% (inactive)
same,growth inhibition,[2]; at 11.0 µM,6% (inactive)
same,growth inhibition,[2]; at 33.0 µM,21% (inactive)
same,growth inhibition,[2]; [15],40% (inactive)
same,growth inhibition,[2]; at 50.0 µM,60.2% (inactive)
same,growth inhibition,[2]; at 100.0 µM,28% (inactive)
same,growth inhibition,[9]; at 1.2 µM,-2% (inactive)
same,growth inhibition,[9]; at 3.7 µM,-3% (inactive)
same,growth inhibition,[9]; at 11.0 µM,6% (inactive)
same,growth inhibition,[9]; at 33.0 µM,28% (inactive)
same,growth inhibition,[9]; at 100.0 µM,71% (active)
same,growth inhibition,[3]; [14],1% (inactive)
same,growth inhibition,[3]; [15],65% (inactive)
same,growth inhibition,[3]; at 50.0 µM,87% (active)
same,growth inhibition,[10]; at 1.2 µM,-2% (inactive)
same,growth inhibition,[10]; at 3.7 µM,-2% (inactive)
same,growth inhibition,[10]; at 11.0 µM,1% (inactive)
same,growth inhibition,[10]; at 33.0 µM,15% (inactive)
same,growth inhibition,[10]; at 100.0 µM,54% (inactive)
same,growth inhibition,[4]; [14],44% (inactive)
same,growth inhibition,[4]; [15],52% (inactive)
same,growth inhibition,[4]; at 50.0 µM,59.5% (inactive)
same,growth inhibition,[5]; at 1.2 µM,0% (inactive)
same,growth inhibition,[5]; at 3.7 µM,2% (inactive)
same,growth inhibition,[5]; [14],1% (inactive)
same,growth inhibition,[5]; at 11.0 µM,9% (inactive)
same,growth inhibition,[5]; at 33.0 µM,23% (inactive)
same,growth inhibition,[5]; [15],-3% (inactive)
same,growth inhibition,[5]; at 50.0 µM,75.5% (active)
same,growth inhibition,[5]; at 100.0 µM,45% (inactive)
same,growth inhibition,[11]; at 1.2 µM,-2% (inactive)
same,growth inhibition,[11]; at 3.7 µM,-3% (inactive)
same,growth inhibition,[11]; at 11.0 µM,1% (inactive)
same,growth inhibition,[11]; at 33.0 µM,37% (inactive)
same,growth inhibition,[11]; at 100.0 µM,90% (active)
same,growth inhibition,[12]; at 1.2 µM,2% (inactive)
same,growth inhibition,[12]; at 3.7 µM,1% (inactive)
same,growth inhibition,[12]; at 11.0 µM,8% (inactive)
same,growth inhibition,[12]; at 33.0 µM,45% (inactive)
same,growth inhibition,[12]; at 100.0 µM,90% (active)
same,growth inhibition,[6]; [14],-19% (inactive)
same,growth inhibition,[6]; [15],53% (inactive)
same,growth inhibition,[6]; at 50.0 µM,83.9% (active)
same,growth inhibition,[13]; at 1.2 µM,-1% (inactive)
same,growth inhibition,[13]; at 3.7 µM,8% (inactive)
same,growth inhibition,[13]; at 11.0 µM,18% (inactive)
same,growth inhibition,[13]; at 33.0 µM,59% (inactive)
same,growth inhibition,[13]; at 100.0 µM,83% (active)
